Compound activity from PubChem.
Most compounds without a hit are left out; they make up all but 3.4% or so of the library.
FBW7 act – human FBW7 E3 ligase activation, primary screen; Q969H0; AlphaScreen FBW7–phospho-cyclin E peptide binding, activator screen; normalized activity (activation), % at 26.1 µM; 650,000 compounds, 0.13% hits; in the data active = normalized activity above about 1.9%;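 note: purified mutant Fbw7 with reduced substrate affinity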
GPR151 activ – activators of human GPR151 | Q8TDV0 | PathHunter beta-arrestin GPR151 cells, luminescence | activation, % at 11.2 µM | 650,000 compounds, 1% hits; in the data active = activation above about 4.9%;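 note: 0% = median of compound wells and 100% = cells with positive control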
MITF primary – inhibitors of human MITF. inhibition, % at 2.6 µM. AlphaScreen MITF homodimerization, bead proximity signal. O75030. 650,000 compounds, 0.91% hits; in the data active = inhibition above about 50%;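 note: 0% = vehicle wells with protein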
TEAD-YAP inh – TEAD-YAP interaction inhibition; HEK-TIYL cells, TEAD-Gal4/YAP UAS-luciferase luminescence; inhibition, % at 9.12 µM; 640,000 compounds, 1.4% hits; AID 1259422; in the data active = inhibition above about 32%;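 note: 0% = median of test compound wells and 100% = reference inhibitor wells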
Numbers without * were called inactive.

SMILES	FBW7 act	GPR151 activ	MITF primary	TEAD-YAP inh
CCc1cccc(NS(=O)(=O)c2ccc3c4c2CC(=O)N4CC(C)S3)c1 (configuration not stated)	0	0	-3	36*
CCOc1ccc(CN2CCN(C(=O)c3ccccc3F)CC2)cc1	0	0	30	40*
CCOC(=O)N1CCN(c2cc(N3CCCC3)c(F)cc2[N+](=O)[O-])CC1	0	-2	7	11
Cc1ccc(O)c(N/C=C/C(=O)c2cccs2)c1	1	-1	2	54*
COc1cc(NS(=O)(=O)c2ccc3c(c2)Cc2ccccc2-3)cc(OC)c1OC	0	5	9	42*
CCOc1ccccc1NS(=O)(=O)c1ccc(OC)c(C)c1	1	-1	17	4
CC(=O)Nc1ccc(Nc2nc(Nc3ccc4ncccc4c3)nc3c2ncn3-c2ccccc2)cc1	0	1	1	40*
C=CCN1C(=Nc2cccnc2)SCC1(O)c1ccc(C)cc1 (configuration not stated)	0	0	15	25
CCOc1ccc(N(/C=C2\Sc3ccccc3C2=O)C(=O)c2cccc(Cl)c2)cc1	0	-8	9	45*
CCOCCCNC(=O)/C(C#N)=C/c1ccc(Cl)c([N+](=O)[O-])c1	1	-3	16	5
c1ccc(-n2cnc3c(NC4CC4)nc(Nc4ccncc4)nc32)cc1	0	2	10	38*
O=C(CSc1nnc2sc3ccccc3n12)c1ccc(F)cc1	2.1*	-1	-4	-38
CCOc1ccc(Nc2c(-c3ccccc3)c(=O)c2=O)cc1	0	-2	20	60*
Cn1c(=O)c2c(nc3n(-c4ccc(OC(F)(F)F)cc4)c(-c4ccc(Br)cc4)cn23)n(C)c1=O	0	3	-4	-7
CC(C)(C)c1ccc(OCC(=O)Nc2ncn[nH]2)c(Br)c1	1	-1	10	7
CCN(Cc1ccccc1)C(=O)CCNS(=O)(=O)c1ccc2[nH]c(=O)ccc2c1	0	1	4	3
COc1ccc(OC)c(S(=O)(=O)c2cc3cccc(OC)c3oc2=O)c1	0	-1	-11	2
OCCCNc1ccc2ncc(-c3ccsc3)n2n1	1	-2	0	51*
COc1ccc(F)cc1S(=O)(=O)N1CCN(CC(=O)c2ccco2)CC1	0	-1	48	-11
COC(=O)C1=C(C)NC2=C(C(=O)CC(c3ccccc3)C2)C1c1ccc(O)c([N+](=O)[O-])c1 (configuration not stated)	0	0	18	9
C/C(=N\Nc1cc(N2CCOCC2)nc(C)n1)c1ccc([N+](=O)[O-])cc1	0	0	-10	-1
COc1cc(C2C3=C(CC(C)(C)CC3=O)Nc3c2ccc2ccccc32)cc(Br)c1O (configuration not stated)	0	1	-3	60*
CCN(CC)CCn1c2ccccc2n2cc(-c3ccc(Cl)cc3)nc12	4.3*	0	-17	4
Cc1cc(NC(=O)C2CC(=O)N(c3ccccc3Cl)C2)ccc1Br (configuration not stated)	0	0	-15	2
COc1cc([C@@H]2C[C@H]3CN(C)C(=O)[C@]34CCCN24)ccc1F	1	-1	-6	2
SMILES	FBW7 act	GPR151 activ	MITF primary	TEAD-YAP inh
O=C(Cc1ccc(Cl)cc1)Nc1ncc([N+](=O)[O-])s1	0	-5	13	-36
O=C(Nc1nonc1-c1nc2ccccc2n1Cc1c(F)cccc1Cl)c1ccccc1Cl	0	1	-8	65*
CC(=O)Nc1ccc(Nc2nc(N3CCCC3CO)nc3c2ncn3-c2ccsc2)cc1 (configuration not stated)	0	-1	16	15
COc1ccc(N2CC(NC(=O)C3CCCC3)CC2=O)cc1 (configuration not stated)	0	-1	12	4
COc1ccccc1NC(=O)Cn1cnc2sc(C(=O)N3CCN(c4ccccn4)CC3)c(C)c2c1=O	0	-1	19	17
COc1ccc(C(=O)/C=C/Nc2cc(C)ccn2)cc1	0	-7	1	36*
O=C(O)C1CCCN(Cc2ccccn2)C1 (configuration not stated)	0	3	8	1
COc1ccc(/C=N/n2cnnc2)cc1COc1ccccc1F	0	0	11	12
COc1ccc(-c2nc(NCCO)c3[nH]cnc3n2)cn1	0	0	-3	2
CN1CCN(CC(O)COc2cccc3ccccc23)CC1 (configuration not stated)	0	-1	9	10
CCCN(CCC)C1=CC(=O)C(C)=CC1=O	0	-2	65*	2
O=C(N/N=C/c1ccc([N+](=O)[O-])o1)c1ccccc1	0	1	7	-5
CCOc1ccc(/C=C/C(=O)Nc2ccccc2F)cc1	0	-9	-2	91*
